The record followed here is PubChem BioAssay (NCI).

The nature of assay [1]: NCI Yeast Anticancer Drug Screen. Data for the rad50 strain (AID 155).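 Also: 0% = growth of vehicle-only cultures of the same strain.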 The following applies: S. cerevisiae rad50 strain growth inhibition; at 50.0 µM; active compounds read high. The essentials: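 Relative growth inhibition (compound vs vehicle) was measured in yeast with a defined repair-gene alteration.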
Assay [2] in a line: NCI Yeast Anticancer Drug Screen. Data for the mec2-1 strain (AID 157). The following applies: S. cerevisiae mec2-1 strain, at 50.0 µM, active compounds read high. The essentials: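 Vehicle-treated cultures served as reference for growth inhibition of compound-exposed mec2-1 yeast.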
Assay [3] can be described thus: NCI Yeast Anticancer Drug Screen. Data for the sgs1 mgt1 strain (AID 161).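 Also: 0% = growth of cultures given vehicle only.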 The following applies: S. cerevisiae sgs1 mgt1 strain, at 50.0 µM, active compounds read high. The essentials: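 Read-out: growth inhibition vs vehicle controls. Cells: mutant yeast strain deficient in DNA damage repair.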
Assay [4] is described as follows: NCI Yeast Anticancer Drug Screen. Data for the cln2 rad14 strain (AID 165).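 Also: 0% = growth equal to vehicle treated cultures.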 The settings on record: S. cerevisiae cln2 rad14 strain, at 50.0 µM, active compounds read high. The essentials: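 Each compound was tested on cln2 rad14 yeast. Inhibition of growth was calculated against vehicle-exposed controls.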
Assay [5] is described as follows: NCI Yeast Anticancer Drug Screen. Data for the bub3 strain (AID 167). The following applies: S. cerevisiae bub3 mutant strain, at 50.0 µM, active compounds read high. The essentials: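 Screening used yeast with an engineered genetic alteration affecting cell cycle control. Compound-exposed cultures were compared with vehicle cultures, and reduced growth was taken as inhibition.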

Assay [6] is described as follows: NCI Yeast Anticancer Drug Screen. Data for the mlh1 rad18 strain (AID 175). The following applies: S. cerevisiae mlh1 rad18 strain growth inhibition; at 50.0 µM; active compounds read high. The essentials:
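Vehicle-treated cultures served as the reference for growth inhibition in a yeast strain carrying DNA damage repair alterations exposed to each compound.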

The panel holds about 79,000 compounds, 15% with a hit somewhere; the sample as a whole holds those more often. A number with no mark means an inactive call. Calls of active or inactive are those of the source. Rule as the data show it: active = growth inhibition above about 70%; inactive = the rest.

With `CSc1nc(-c2ccccc2)c(C(=O)NC(C)CN2CCCCC2)s1` (centres undefined), the growth inhibition in assay [1] was 13.5%; in assay [2] it was 5.15%; in assay [3] it was 7.45%; in assay [4], 11%; in assay [5] it was -3.2%; in assay [6], 11.1%.

On to `O=C1c2c(/C=C/c3ccc(Cl)c(Cl)c3)nc3ccccc3c2C(=O)N1CCN1CCCCC1`, for which the growth inhibition in assay [1] was 89.3% (active); in assay [2], 50.6%; in assay [3], 83.2% (active); in assay [4] it was 17.9%; in assay [5], 18.4%; in assay [6] it was 79.3% (active).

Take `C/C(=N/NS(=O)(=O)c1ccc(C)cc1)C(C)C`: the growth inhibition in assay [1] was 3.05%; in assay [2] it was 1.75%; in assay [3], 10.8%; in assay [4], -6.85%; in assay [5], 3.4%; in assay [6], 23.8%.

With `C/C(Cl)=C/CC1(C)CCCC(C)(C)CC1=O` (centres undefined), the growth inhibition was 6.4% in assay [1]; 7.4% in assay [2]; 1.5% in assay [3]; 2.05% in assay [4]; 1.85% in assay [5]; -10.3% in assay [6].

In the case of `Nc1ncnc(Nc2ccc(S(=O)(=O)O)cc2)n1`, the growth inhibition in assay [1] is -35.9%; in assay [2], -32.6%; in assay [3], -31.1%; in assay [4] it was -1.25%; in assay [5], -34.9%; in assay [6] it was -27.2%.

In the case of `CC(CS(C)(=O)=O)S(=O)(=O)Cc1ccccc1` (centres undefined), the growth inhibition was -2.4% in assay [1]; 6.05% in assay [2]; 3.2% in assay [3]; -28.8% in assay [4]; 6.25% in assay [5]; -0.45% in assay [6].

Consider `O=[N+]([O-])c1ccc(NN=C2CN3CCN(C2)c2ccccc23)c([N+](=O)[O-])c1`, for which the growth inhibition is 35.4% in assay [1]; 20.1% in assay [2]; 59.8% in assay [3]; 40.8% in assay [4]; 40.6% in assay [5]; 35.1% in assay [6].

As for `O=C1C=C(NCC(c2ccccc2)c2ccccc2)C(=O)c2ncccc21`, the growth inhibition in assay [1] is 33.2%; in assay [2] it was 24.8%; in assay [3], 43%; in assay [4] it was 34.9%; in assay [5] it was 40.9%; in assay [6], 77.8% (active).

On to `NC(=O)C(=CNC(=S)Nc1cccc(C(F)(F)F)c1)C(N)=O`, for which the growth inhibition in assay [1] is -45%; in assay [2], -44.5%; in assay [3], -14.8%; in assay [4], 16.4%; in assay [5], 5.5%; in assay [6], -56%.

As to `CCCn1c(C)nc2cc(C)cc(N)c21`, the growth inhibition in assay [1] was 19.2%; in assay [2] it was 20.4%; in assay [3], 11%; in assay [4] it was -17.4%; in assay [5], -1.15%; in assay [6], 1.7%.

Regarding `CC1=CCC2(C#N)CCC1C2O` (centres undefined), the growth inhibition is 15.2% in assay [1]; 17.8% in assay [2]; 8.1% in assay [3]; 22.4% in assay [4]; 10.4% in assay [5]; 17.6% in assay [6].

For the molecule `O=c1c2c([nH]c3c1ccc1[nH]c4c(c(=O)c13)CCCC4)CCCC2`, the growth inhibition is -18.9% in assay [1]; -0.75% in assay [2]; -12.6% in assay [3]; -13.6% in assay [4]; -8.5% in assay [5]; -2.3% in assay [6].

In the case of `O=c1[nH]c(=O)n(C2OC(CO)C(O)C2O)cc1OCc1ccccc1` (centres undefined), the growth inhibition in assay [1] is -31.8%; in assay [2] it was -19.8%; in assay [3], -22.8%; in assay [4], 4.75%; in assay [5], -6.6%; in assay [6], -31.5%.

In the case of `O=C(C[n+]1ccncc1)c1ccc2c(c1)CCCC2`, the growth inhibition in assay [1] is -8.7%; in assay [2] it was 10.8%; in assay [3] it was 14.7%; in assay [4], -5.95%; in assay [5], 46.1%; in assay [6], 20.5%.

Take `COCOc1ccc(C=O)cc1`: the growth inhibition in assay [1] is 9.75%; in assay [2] it was 13.1%; in assay [3], -14.3%; in assay [4], -4.6%; in assay [5], -14.1%; in assay [6] it was -5.65%.

Turning to `CC1(C)OC(C)(C)c2c1nnc(-c1cccc([N+](=O)[O-])c1)[n+]2[O-]`, the growth inhibition in assay [1] was -19.5%; in assay [2], -26.2%; in assay [3], 18.6%; in assay [4] it was 1.3%; in assay [5], 11.6%; in assay [6], -3.55%.

For the molecule `CCCCOC(=O)C(C)C(=O)CCC(C)CC` (centres undefined), the growth inhibition in assay [1] was 4.55%; in assay [2], 2.6%; in assay [3], -1.1%; in assay [4], -7.05%; in assay [5] it was 8.2%; in assay [6], 3.85%.

For `O=C(CCCC(=O)N/N=C/c1cc(Cl)ccc1[N+](=O)[O-])N/N=C\c1cc(Cl)ccc1[N+](=O)[O-]`, the growth inhibition is 20.7% in assay [1]; 12.1% in assay [2]; 11.1% in assay [3]; 10.7% in assay [4]; -1.9% in assay [5]; 7% in assay [6].

For the molecule `C=C1C(=O)[C@@]23CC1C(O)[C@@H](OC(C)=O)[C@@H]2C1(C)C(OC(C)=O)C[C@@H](OC(C)=O)C(C)(C)[C@@H]1C[C@H]3OC(C)=O` (some centres undefined), the growth inhibition was 16.1% in assay [1]; 11.9% in assay [2]; 14% in assay [3]; 22.4% in assay [4]; 2.05% in assay [5]; 0.15% in assay [6].
